# Assay results reported in article PMC6212790, “How bacterial xenogeneic silencer rok distinguishes foreign from self DNA in its resident genome”.
# Over roughly 33,000 sequences, “e-score” has its median near -0.037; the highest 2% begin near 0.34. The full list was thinned out, with the highest values kept by preference.
# Biological target: T1, GST-Rok (full length) (Bacillus subtilis subsp. subtilis str. …, UniProt O34857 1-191)
# T1 sequence: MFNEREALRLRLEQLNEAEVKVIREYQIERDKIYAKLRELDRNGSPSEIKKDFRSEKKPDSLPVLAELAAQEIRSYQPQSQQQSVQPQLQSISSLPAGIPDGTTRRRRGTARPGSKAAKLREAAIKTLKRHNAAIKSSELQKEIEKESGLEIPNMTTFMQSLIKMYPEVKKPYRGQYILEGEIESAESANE
# Test: protein binding microarray; Rok is a gene silencer of Bacillus subtilis; high values mean tight binding
# Conditions: protein: recombinant; tags: GST (pTH5325, pDEST15-Magic modified); dsDNA, one strand shown
# In short: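 Each has a 25-mer constant primer and a 35-mer variable part from a de Bruijn sequence of order 10, covering every non-palindromic 8-mer at least 32 times (palindromic 16). Preference for each 8-mer is given as a rank-based, unitless enrichment score (E-score). Its range runs from 0.5 (most favored) to −0.5 (most disfavored).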
row,Sequence,binding signal [E-score]
1,CCTATCAC,0.0828
2,GGGTAGAA,0.359
3,ATACATGA,0.294
4,GTAAACGA,-0.0497
5,AAAATACT,0.416
6,GAAGACTC,-0.114
7,CAAAGCTC,-0.0842
8,ATTATACA,0.363
9,AATCTACA,0.326
10,AAGGTTGT,-0.00326
11,GTCTAGCA,-0.0242
12,AAGTATAG,0.127
13,GCGTGAAC,0.00198
14,AAGCTAAG,-0.0658
15,CACGTATA,0.243
16,AGCCTTAG,-0.181
17,AACTAAGA,0.138
18,ACCTTACT,0.101
19,ACATATGT,0.401
20,GCAAATCA,0.0652
21,CCTACCTC,0.0499
22,ACTTACAA,0.176
23,ATGGTATA,0.381
24,ACACTACG,-0.0357
25,AGTACTGC,0.114

row,Sequence,binding signal [E-score]
1,GAAACTAC,0.469
2,ACACACCG,0.0452
3,GTAAATAA,0.234
4,GGTAGTTA,0.413
5,GCTCTACA,-0.114
6,CATACTAG,0.312
7,GTTACTAA,0.283
8,GAGCTCAC,-0.145
9,GGTTGGTA,0.109
10,GATGTAGA,0.209
11,TCATATAA,0.192
12,GATAGCTA,0.35
13,TCCAGAAA,-0.00865
14,CATCTACA,0.177
15,ACGGTAGG,0.137
16,CGTAAATC,0.0869
17,GCATGCTA,0.111
18,CGTAATTA,0.328
19,CACTAAGC,-0.0899
20,CAAAACTC,0.0709
21,AAAAACTC,0.0197
22,AATGCACG,-0.0533
23,ACTAGACC,-0.00464
24,GCAAACAA,-0.152
25,ATGGCTTA,0.0565

row,Sequence,binding signal [E-score]
1,ATAGCTAT,0.373
2,ACAATCTA,0.283
3,GTTCTTAA,0.122
4,AATATACC,0.394
5,TACTTACA,0.331
6,TAGAACTA,0.406
7,AACTACCA,0.432
8,AGTGGTAG,0.393
9,GGGTTGCA,-0.161
10,ATTACTGG,-0.0684
11,AGGTGTCA,-0.0859
12,AACATATA,0.257
13,TGATGCAA,-0.0283
14,GAATTATA,0.326
15,ATTTTATG,0.251
16,CTTACAAG,-0.114
17,AACGCCTA,-0.101
18,CGTTTGTC,-0.0759
19,ATAGCGAG,-0.0541
20,ACTAGTGA,0.172
21,ATATAGAG,0.208
22,ATAGTATC,0.321
23,CAGTGGAA,0.0127
24,CTAACGAG,0.0146
25,GTTATTGA,0.0636

row,Sequence,binding signal [E-score]
1,ATAGTAGA,0.346
2,AGGTAGAG,0.122
3,AGTAATTC,0.29
4,CAATTGTA,0.339
5,CTTAACTA,0.313
6,CCAGTATA,0.235
7,AGTAGGTA,0.404
8,CGTAGTCC,-0.0635
9,GACCCAGA,-0.174
10,AGTAAGGA,-0.0123
11,ATTTTACA,0.311
12,CATTTCGG,0.0631
13,ACATGTAC,0.358
14,GTATAACA,0.208
15,GACTAAAA,0.123
16,ATAGTTAA,0.329
17,CAAACTTA,0.162
18,TGCTGCAA,-0.149
19,ATTTTGAA,0.162
20,GCAATTTA,0.279
21,CTCATCCA,0.013
22,GAATATTC,0.417
23,CATATGAA,0.0706
24,CGTACAAA,0.194
25,AAAGGTTG,-0.0391

row,Sequence,binding signal [E-score]
1,CTCCATTC,0.0472
2,CGTACTTA,0.264
3,TTAGATAA,0.251
4,CGATAGAG,-0.134
5,CAAAAAGA,-0.0731
6,AGCCCAAC,-0.175
7,AAATAGTG,0.231
8,CTACTTAA,0.372
9,CGGAGCCG,-0.191
10,TGATAAAA,0.27
11,ATATATCA,0.398
12,CACTTATA,0.329
13,AACACCGT,0.146
14,ACCTACCA,0.248
15,AGATATCT,0.399
16,AACTAGAG,0.107
17,ACTATAAT,0.411
18,GCTACGTA,0.298
19,AGGTCTGG,-0.0443
20,GGAGGAAA,-0.0576
21,AAAGCCGG,-0.147
22,ACCTACCT,0.271
23,AATGTACA,0.347
24,AGTAGATC,0.324
25,TAGAAGAA,0.109

row,Sequence,binding signal [E-score]
1,AGAACTAA,0.254
2,GGATAGAA,0.171
3,ATTACCTG,0.126
4,AAATATGC,0.223
5,ACCGGACC,-0.0925
6,GCTGGAGA,-0.105
7,CTTACCTC,0.143
8,CTATAAAA,0.23
9,CCGCGGCG,-0.19
10,CTTAGTAC,0.206
11,GATACAGA,-0.0115
12,TATGGTCA,-0.0127
13,GAATATAC,0.306
14,CTACATGA,0.347
15,ATAGTTTA,0.346
16,AGTTATAT,0.291
17,GCTAACTA,0.341
18,AGTATCTA,0.343
19,AGGCCGTA,-0.152
20,TAGAAATA,0.409
21,CTATACCA,0.258
22,ATTTGGCC,-0.00123
23,TCCTTAAA,-0.0816
24,GTAATAGA,0.257
25,AGCCAAAT,0.0925

row,Sequence,binding signal [E-score]
1,CCTAACGA,-0.117
2,CTCCATAC,0.166
3,ATTATACG,0.381
4,AATACTAC,0.419
5,GTTATGTA,0.269
6,ACAGCATG,0.0491
7,AGGTTTAA,0.00862
8,CGGAGGAA,-0.194
9,ACTATTGC,0.401
10,CCTAGTAG,0.233
11,TAGTAATA,0.408
12,TGCATTAA,0.25
13,AATCTAGC,0.2
14,CTACAATA,0.291
15,GGAGGTGA,-0.124
16,TAATACGA,0.377
17,GTAATTAC,0.421
18,AATCGGAA,0.0335
19,ACGTGCTA,0.0361
20,AGTTATTC,0.069
21,GGATATAC,0.317
22,GTTGATCA,-0.00765
